Only a selection was taken, and hits are over-represented in it overall.
IL-1B inflam inh = inhibitors of inflammasome signaling (IL-1 beta secretion); THP-1 LPS/ATP IL-1B secretion, AlphaLISA, 16 h; active compounds read low; activity change, % at 57.5 µM; actives 4.7% (n = 360,000); in the data active = activity change below about -50%; inconclusive = mostly about -30% to -49%
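Secreted IL-1B measured by AlphaLISA bead assay after 16 h compound exposure of THP-1 cells; compounds (final up to 57.5 uM) added 1 h before LPS (250 ng/mL) and ATP (1.25 mM) stimulation; lower signal means less secretion.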
HT1080NT lethal = kills 2HG-producing HT-1080-NT fibrosarcoma cells | HT-1080-NT fibrosarcoma viability, CellTiter-Glo ATP luminescence, 48 h | Potency, µM (top dose mostly 46.1 µM), inactives show top-dose activity, negative = less viability, most hits filed as cytotoxic | actives 1.6% (n = 360,000) | AID 686970;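 also: NT is the 2HG producing partner of a matched IDH1 knockdown line; potency is read from the fitted curve at half-maximal effect; 0% = DMSO-treated cells and -100% = media-only wells without cells; nearly all actives have a fitted effect of over 55% in size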
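HT-1080-NT; 750 cells/well; 5% FBS RPMI; 48 h compound, 37 degrees C; CellTiter-Glo luminescence; curve fitting and curve-class assignment.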
HT1080 IDH1KD tx = toxicity to HT-1080 IDH1 knockdown cells (counter line); HT-1080 IDH1 knockdown viability, ATP luminescence, 48 h; actives 2% (n = 360,000); Potency, µM (series often up to 46.1 µM), for inactives: at the top dose activity, negative = toxicity, most hits filed as cytotoxic; AID 686971;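 also: potency is read from the fitted curve at half-maximal effect; 0% = DMSO wells and -100% = cell-free medium wells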
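% activity derives from luminescence (CellTiter-Glo), normalised to DMSO and no-cell wells. HT-1080-IDH1KD cells, 750/well, had 48 h compound exposure at 37 °C.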
12-LOX inh = blocks human arachidonate 12S-lipoxygenase; Potency, µM (top dose mostly 108 µM), for inactives: top-dose activity change, negative = inhibition, most hits filed as inhibitors; actives 1.1% (n = 580,000); purified 12hLO, xylenol orange hydroperoxide absorbance; P18054; also: potency is read from the fitted curve at half-maximal effect
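Purified human 12hLO (150 nM final) in 25 mM Hepes, 0.01% Triton X-100, pH 7.0 was preincubated 15 min at room temperature with compound. Then 40 uM arachidonic acid was added, 30 min. Hydroperoxide was read by Fe-XO absorbance ratio 573/405 nm.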
DT40 TDP1 no CPT = qHTS for Inhibitors of human tyrosyl-DNA phosphodiesterase 1 (TDP1): qHTS in cells in absence of CPT. AID 686978, 2013. actives 15% (n = 420,000). Potency, µM (doses to about 46.2 µM), without a hit: at the highest dose activity change, negative = growth inhibition, actives largely listed as inhibitors. DT40 Tdp1-/- hTDP1 cells, no CPT, ATP luminescence, 48 h; also: potency is read from the fitted curve at half-maximal effect; nearly all actives have a fitted effect of over 55% in size
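Cells were dispensed at 400 per well, compounds added by pin tool, plates incubated ≥48 hr at 37 °C, then CellTiter-Glo added for 30 min at room temperature before luminescence reading. Line: DT40 Tdp1-/- complemented with hTDP1; camptothecin omitted.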
TDP1 cell CPT = DT40-hTDP1 cell growth loss with CPT; chicken DT40 Tdp1-/-;hTDP1 cells + 20 nM CPT, ATP luminescence, 48 h; Potency, µM (highest dose often 46.2 µM), for the others: top-dose activity change, negative = growth inhibition, most hits filed as inhibitors; actives 12% (n = 420,000); AID 686979; also: potency is read from the fitted curve at half-maximal effect; nearly all actives have a fitted effect of over 55% in size
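Cell growth measured by CellTiter-Glo luminescence after a minimum 48 h, 37 C compound exposure with 20 nM CPT in Tdp1-knockout DT40 cells stably expressing hTDP1, seeded 400/well; qHTS titration format.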
The depositor's hits bear a star; u = inconclusive; x = no result given. Unless noted, calls follow the shape of the dose curve; as a rule, active = well fitted curve in the direction sought with a large enough effect; inconclusive = small, poorly fitted or top-dose-only effect, or another doubt; inactive = no such curve, though single readings can be large; an effect the other way counts as inactive or inconclusive. Unless noted, % is scaled to controls: 0 for no effect and ±100 for the full control effect.

SMILES	IL-1B inflam inh	HT1080NT lethal	HT1080 IDH1KD tx	12-LOX inh	DT40 TDP1 no CPT	TDP1 cell CPT
CC(C)(C)n1nc2c(c1NC(=O)c1c(F)cccc1F)CS(=O)(=O)C2	0.4	0.7%	2.2%	-1.1%	7.3%	-5.3%
Cc1nccn1CCNC(=O)C1CCCCC(=O)N1Cc1ccccc1 (stereo not drawn)	x	x	x	33.3%	x	x
CC(C)(C)c1cc2nc(NCCOc3ccccc3)ccn2n1	9.7	-19.1%	-18.1%	-2.9%	u	u
COCCCn1cn[nH]c1=S	-6.0	4.0%	9.6%	0.1%	14.6µM*	u
Cc1nn(-c2ccccc2)c(N)c1C1(O)C(=O)N(C)c2ccccc21 (stereo not drawn)	10.0	-3.8%	-1.5%	-2.5%	u	23.1µM*
COc1ccccc1CCCNC(=O)C1CCC(=O)N(CCc2cccc(F)c2)C1 (stereo not drawn)	10.8	3.1%	6.2%	4.0%	18.4µM*	u
CCCCn1nc(C(=O)Nc2ccc(C)cc2Br)c2ccccc2c1=O	x	x	x	11.0%	x	x
Cc1ccc(NC(=O)c2ccccc2C)c(Br)c1	x	x	x	14.1%	x	x
Cc1ccc(C(=O)COC(=O)c2cc(-c3cccs3)nc3ccccc23)cc1	x	x	x	-24.9%	18.4µM*	u
COC(=O)c1ccc2nc(C)cc(Nc3ccc(N(C)C)cc3)c2c1	8.3	-19.9%	-16.5%	-14.9%	u	-0.7%
CCOc1cc(/C=N/Nc2nnc(C)n2N)ccc1O	0.0	u	23.1µM*	u	-7.4%	u
CCOc1ccc(-c2n[nH]c(=S)c3ccccc23)cc1	34.7	-15.7%	-5.4%	0.0%	u	23.1µM*
CCOc1ccccc1NC(=O)N(CC)Cc1cc(=O)[nH]c2c(C)cc(C)cc12	x	x	x	-8.9%	x	x
CN(Cc1cccs1)C(=O)c1ccc(-c2ccccc2)cc1	x	x	x	1.7%	x	x
O=C(c1ccccc1F)N1N=C(c2ccsc2)CC1c1ccc2nccnc2c1 (stereo not drawn)	x	x	x	16.3%	x	x
CCc1ccc(-n2nc(CO)c(C(=O)NCc3ccc(OC)cc3)n2)cc1	x	x	x	11.6%	x	x
O=C(Nc1cccc([N+](=O)[O-])c1)N1CCN(c2ccccc2)CC1	-22.9	1.3%	-3.9%	-18.8%	u	-17.4%
CC(=O)Nc1cccc(-c2ccnc3c2CC(C)(C(=O)NCCc2ccccc2)O3)c1 (stereo not drawn)	104.0	u	u	-5.0%	4.61µM*	5.8µM*
Cc1ccc(S(=O)(=O)NCCc2nnc3ccc(SCc4ccc(Cl)cc4)nn23)cc1	x	x	x	5.8%	x	x
O=C(COc1ccc2oc3c(c2c1)CCCC3)Nc1cccc(Br)c1	x	x	x	-13.1%	20.6µM*	u
O=C(NCc1ccco1)NC1CC(=O)N(CCCc2ccccc2)C1 (stereo not drawn)	x	x	x	30.4%	x	x
CCOc1ccccc1Nc1ccnc2cc(Cl)ccc12	-88.5*	-7.8%	-12.6%	-1.3%	23.1µM*	u
CNS(=O)(=O)c1cc(NC(=O)c2cccc(OCc3c(C)noc3C)c2)ccc1C	x	x	x	23.0%	x	x
Cc1ccc(C[n+]2cc(-c3ccc(Cl)cc3)n3c2CCC3)cc1	-92.5*	-23.0%	-19.4%	-0.9%	2.31µM*	5.17µM*

Screens: PubChem BioAssay, National Center for Advancing Translational Sciences (NCATS)
